# Laboratory results published in ChEMBL document CHEMBL4513216, “Probing the Open Global Health Chemical Diversity Library for Multistage-Active Starting Points for Next-Generation Antimalarials” (ACS Infect Dis, 2020).
# The whole screen tested about 69,000 compounds, of which about 8,600 (12%) showed an effect of 50% or more. Many of the other results were omitted from the sample, so strong results are more common in it than they were.
# Tested on: Plasmodium berghei
# Experiment: Screen against P. berghei liver stage (PbLuc), transformed with Luciferase, at 10uM
# Type: functional, HepG2
# Conditions: tested at 10 uM
row,Structure (SMILES),INHIBITION [%]
1,COc1ccc(CN(C(=O)C2CCCO2)c2ccncc2)cc1 (configuration not stated),27.5
2,CCc1ccc(C(=O)NCC2CCCN2CC)o1 (configuration not stated),31.2
3,O=S(=O)(Cc1cc(-c2ccccc2)no1)CC1CCCO1 (configuration not stated),-73.1
4,Cn1cnnc1C1CCN(C(=O)CCOc2ccc(Cl)cc2)CC1,11.9
5,CN(Cc1cccc(OCCO)c1)Cc1cccc2ncccc12,76.6
6,CN1CC2(CCN(C(=O)c3ccc(-n4cnnc4)cc3Cl)CC2)OC1=O,-6.01
7,Cc1nn(C)c(Cl)c1C1CCCN1Cc1cccc(C(N)=O)c1 (configuration not stated),11.2
8,Cc1nc(C)c(CC(=O)Nc2nc(C)c(C)s2)c(=O)[nH]1,21.1
9,O=C(CCn1cncn1)NCC1CCOC1 (configuration not stated),54.5
10,c1cnc(N2CCCC(c3csc(Nc4cnccn4)n3)C2)nc1 (configuration not stated),61.3
11,O=C(CN1CCCS1(=O)=O)Nc1cccc(COC2CCCCC2)c1,55.5
12,Cc1cnc(N2CCC3(CC2)COCCN(C(C)C)C3)nc1,12.2
13,Cc1cc(C(=O)N2CCC[C@]3(C[C@@H](OCC4CC4)CO3)C2)no1,21.8
14,CC(C)N1CCCN(c2nc(-c3cccnc3)nc3c2cnn3C)CC1,86.6
15,CC(C)Oc1cccc(C(=O)Nc2nncs2)c1,-16.8
16,CCN(C(=O)COC)C(c1ccc(Cl)cc1)c1ccccn1 (configuration not stated),44.9
17,Cc1ccc(N2C[C@@H]3CCCO[C@@H]3[C@H](N3CCCC3)C2)nn1,20.1
18,CCOCCN1CCN(Cc2nnc(C3CC3)o2)CC1,12.6
19,Cc1cnn(CCC(=O)N2CCCC(c3noc(C)n3)C2)c1 (configuration not stated),-4.16
20,CCc1noc(C2CCCCN2C(=O)c2cc(C)oc2C)n1 (configuration not stated),78.1
21,OCC1(CCOc2ccccc2)CCCN(c2ccc(Cl)cn2)C1 (configuration not stated),83.3
22,CCCn1nc2c(cc1=O)CN(CC(=O)Nc1nnc(C)s1)CC2,26.3

row,Structure (SMILES),INHIBITION [%]
1,Cc1c(-c2cccs2)nn2c(=O)c3c([nH]c12)CN(C(=O)C1CC1)C3,43.7
2,Cc1cc2cccc(C(=O)N3CCOC4(CNCCOC4)C3)c2o1 (configuration not stated),30.5
3,Cc1nnsc1-c1nnc2sc(C3CCC3)nn12,-13.1
4,COc1ccc(Cn2c(CCc3c(C)n[nH]c3C)n[nH]c2=O)cc1,-5.08
5,CN1CC2(CCCN(C(=O)Cc3cccc(O)c3)C2)OC1=O (configuration not stated),16.3
6,CN(C)c1nc2c(c(N(C)C)n1)CCN(C(=O)CN1C[C@H]3CC[C@@H]1C3)C2,11.7
7,Cc1ccc(C)c(C(=O)N2CCN(C(=O)Cc3ccccn3)CC2)c1,29.7
8,Cc1cc(O)c(OCC(=O)Nc2nc3c(s2)CCCC3)cn1,40
9,O=C(Nc1nncs1)N1CCC(CCc2ccc(O)cc2)CC1,12.5
10,c1ccc(CN2CCC3(CC2)CC(Oc2cccnc2)C3)nc1,31.2
11,CC(C)Nc1nc(O)cc(C2CC(=O)N(Cc3ccccc3)C2)n1 (configuration not stated),18.3
12,O=C(NCc1nnc2n1CCC2)c1ccc(C2CCCO2)s1 (configuration not stated),-1.7
13,Cc1nn(C2CCS(=O)(=O)C2)c(O)c1Cc1ccccc1 (configuration not stated),36.9
14,Cc1ccsc1CNC1CCCN(Cc2noc(C3CC3)n2)C1 (configuration not stated),31.8
15,Cc1nccc(CNC(=O)NCCC(=O)N2CCCc3ccccc32)n1,-15
16,CS(=O)(=O)NCc1cc(=O)n2c(n1)CN(Cc1ccco1)CCC2,52.3
17,COc1ccccc1OCCc1nnc(NC(=O)C2CC23CCC3)s1 (configuration not stated),31.97
18,CCN1CC2(CC1=O)CN(C(=O)c1ccoc1)CCN(C(=O)N(C)C)C2 (configuration not stated),20.9
19,O=C(NCCc1cccs1)NCC(O)c1cccc(F)c1 (configuration not stated),-54.4
20,CN(Cc1cncnc1)[C@H]1CN(C(=O)c2ccc[nH]2)[C@@H]2CCCO[C@@H]21,58.4
21,CCN(Cc1ccoc1)C(=O)NC1CCN(C(=O)OC(C)(C)C)C1 (configuration not stated),1.93
22,COc1ccccc1C1(NCc2c(C)nc3c(C)cccn23)CCCC1,49

row,Structure (SMILES),INHIBITION [%]
1,CS(=O)(=O)NCCC1CCCN(Cc2ccccc2F)C1 (configuration not stated),43.1
2,CCCc1nnc(N2CCN(C3CCCC3)CC2)o1,26.5
3,O=c1ccc(-c2cccs2)nn1CN1CCOCC1,-1.33
4,Cc1ncsc1CN(Cc1ccccc1)Cc1ncc[nH]1,46.6
5,COCC(C)N(C)C(=O)NC1CCN(S(C)(=O)=O)CC1 (configuration not stated),36.2
6,CC(NC(=O)NCc1ccc(Cl)s1)c1ccccn1 (configuration not stated),17.7
7,COc1ccc(CN2CCN(c3ncc(Cl)cn3)CC2)cc1,11.8
8,Clc1cccc(N[C@H]2CCCN[C@H]2Cc2ccccc2)c1,91.6
9,c1cnc(N2CCCC(NCc3ccc(-n4ccnc4)cc3)C2)nc1 (configuration not stated),60.4
10,COc1c(C2CCCN2C(=O)c2sc(C)nc2C)c(C)nn1C (configuration not stated),8.64
11,CS(=O)(=O)N1CCC(c2cnc(-c3cn[nH]c3)cn2)CC1,28.9
12,CCC[C@H]1CN(Cc2cc(C#N)n(C)c2C)C[C@@H]1NS(=O)(=O)CC,61.8
13,CCc1nc(C2CCCN2CC(=O)Nc2cc(C)no2)no1 (configuration not stated),-14.7
14,Cc1nc(CN2CCCC(N(C)Cc3nccn3C)C2)no1 (configuration not stated),13.3
15,COc1ccccc1OCCNC(=O)N1CCC(n2cncn2)CC1,3.15
16,CCCN(CCOC)c1nc(C)nc2sccc12,53.9
17,Cc1cc(C(=O)N2CCC(CCC(=O)NCCN(C)C)CC2)ccc1O,-21.9
18,CCN(CC)c1ccc(CNC(=O)C2(C)CCOCC2)cc1F,-37.1
19,CSc1ccc(-c2nc(CN3CCC(NC(C)=O)CC3)c(C)o2)cc1,5.51
20,O=C(c1ccnnc1)N1CCc2ncnc(C3CCOC3)c2CC1 (configuration not stated),38.1
21,O=C(CCc1cccs1)N1CCCC(N2CCNC2=O)C1 (configuration not stated),11.6
22,CSc1ccccc1CN1CCn2nc(CNC(=O)N(C)C)cc2C1,4.97

row,Structure (SMILES),INHIBITION [%]
1,Cn1cc(CN2CCC[C@]3(C(=O)O)CN(c4ncccn4)C[C@@H]3C2)cn1,-44.2
2,O=C(CN1CCS(=O)(=O)CC1)NC1CCOc2ccccc21 (configuration not stated),-22.4
3,Cc1cn2nc(N3CCN(Cc4cc(C)on4)CC3)sc2n1,7.08
4,Cc1ccc(CN2CC[C@@H](NC(=O)c3cccnc3)[C@H](O)C2)o1,31.1
5,Cc1nc2cc(O)nn2c(C)c1CCC(=O)N(C)CCC(C)C,-57.5
6,Cn1ccnc1CN1CCN(CC(O)c2ccccc2)CC1 (configuration not stated),4.52
7,CCNC(=O)NCc1nn(CCN2CCCC2)c(=O)c2ccccc12,47.7
8,CCNC(=O)c1ccc(NC(=O)N(C)Cc2cc(C)on2)c(C)c1,29.6
9,CNC(=O)c1nc2c(s1)CCN(C(=O)c1cccc(OC)c1)CC2,-78
10,Cc1[nH]c2c(C)ccc(C)c2c1CC(=O)NCCCNc1cccnc1,36.7
11,CC(C)n1cnnc1CNC(=O)c1cnn(-c2ccccc2)c1,-20.3
12,O=C(c1cc2cc(I)ccc2[nH]1)N1CCC(Nc2cccnn2)CC1,9.54
13,c1cn(CCNc2nc(NC3CC3)nc3c2CCNCC3)nn1,53.6
14,O=C(NCCn1ccc(-c2ccncc2)n1)c1ccncc1,26.4
15,CCOCc1ccccc1NC(=O)NCC(c1cnn(C)c1)N(C)C (configuration not stated),2.91
16,CC(=O)NC1CCCN(C(=O)NCc2ccc(-n3cccn3)cc2)C1 (configuration not stated),0.914
17,COc1nn(C)c2c1CCCN(C(=O)c1cscn1)C2,51.2
18,COCCc1noc(CN(C)C(=O)c2cccc(N3CCCC3=O)c2)n1,13.9
19,CCCc1n[nH]c(C2CN(C(=O)CCCn3ccnc3)CCO2)n1 (configuration not stated),-18.9
20,CCC(=O)NCC1(O)CCC(C(C)(C)C)CC1 (configuration not stated),-5.92
21,Cc1cnn(CCC(=O)N2CCCN(c3nc(C)cs3)CC2)c1,17.4
22,NC(=O)C1CCCN1C1CCN(C(=O)c2cccc3c2OCO3)CC1 (configuration not stated),8.59

row,Structure (SMILES),INHIBITION [%]
1,Cc1nc(N)ncc1C(=O)N1CCCC(CCc2ccccc2F)C1 (configuration not stated),43.9
2,CSc1nsc(NC(=O)N2CCc3ccccc3C2)n1,16.5
3,O=c1cc(Cn2cncn2)nc2n1CCCN(Cc1ccsc1)C2,12.7
4,COc1ccc(C(C)=O)cc1CN1CCn2cccc2C1C (configuration not stated),58.5
5,CC(=O)Cc1c(C)nn(-c2cncc(N)c2)c1C,11.5
6,COCCNC(=O)Cn1c(C)cc2nc(SC)n(CC(C)C)c(=O)c21,89.9
7,CC[C@@H](CO)NC(=O)c1coc(COc2ccc3sc(C)nc3c2)n1,41.5
8,CC1CCN(C(=O)[C@H]2CC[C@@H]3[C@@H](CCN3Cc3nccs3)O2)CC1,39.5
9,O=C(CCc1nc2ccccc2[nH]1)N1CCCC(n2cccn2)C1 (configuration not stated),40.75
10,Cc1nn(C)c2cn(C(C)C(=O)NCc3ccccn3)nc12 (configuration not stated),55.7
11,COCC(O)CN1CCC(=O)N(Cc2ccco2)Cc2ccccc21 (configuration not stated),24.5
12,CN(C)C(=O)C1CN(Cc2nccs2)CCN(S(C)(=O)=O)C1 (configuration not stated),7.52
13,CCc1nccn1C1CCCN(C(=O)c2ccoc2C)C1 (configuration not stated),21.6
14,COc1ccc(CN2CC[C@@H](O)[C@@H]2Cc2ccccc2)cc1,-23.7
15,COCC[C@]1(O)CCN(C(=O)C2CCN(C3CCCC3)CC2)C[C@H]1C,9.63
16,CC1c2ncc(Cn3cccn3)n2CCN1Cc1ccccn1 (configuration not stated),58.4
17,Cc1ccccc1C(=O)N1C[C@@H](O)[C@H](N2CCOCC2)C1,33.25
18,Cc1ccc(C(=O)N2CCCC(NC(=O)C(C)C)C2)c(O)c1 (configuration not stated),54.4
19,CCc1ncncc1C(=O)N1CCN(Cc2cscn2)CC1,15.5
